Source: PubChem BioAssay (Tox21)
Inconclusive results are not listed. Where a call stands in place of a potency, no number is given. Active and inactive are the calls of the source. Unless noted, the call rests on the fitted dose curve; in most records, active means well fitted curve in the direction sought with a large enough effect in the repeat runs; inconclusive means weak or mixed curves; inactive means no such curve, though single readings can be large; an effect the other way counts as inactive or inconclusive.

Experiments:
[1] = qHTS assay to identify aromatase inhibitors - cell viability counter screen (AID 743084);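 further: cells stimulated with testosterone during compound exposure; nearly all actives have a fitted effect of over 55% in size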; further: potency means the concentration at half of the fitted maximal effect
[2] = target: Aryl hydrocarbon receptor (Homo sapiens) (UniProt P35869); assay: qHTS assay to identify small molecule that activate the aryl hydrocarbon receptor (AhR) signaling pathway (AID 743085); further: nearly all actives have a fitted effect of over 15% in size; further: potency means the concentration at half of the fitted maximal effect;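 on activation: HG2L7.5c1 human HepG2 liver cells with stably integrated DRE-driven firefly reporter; series mostly up to about 70 µM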
Aryl hydrocarbon receptor (Homo sapiens), sequence (P35869 whole entry, looked up): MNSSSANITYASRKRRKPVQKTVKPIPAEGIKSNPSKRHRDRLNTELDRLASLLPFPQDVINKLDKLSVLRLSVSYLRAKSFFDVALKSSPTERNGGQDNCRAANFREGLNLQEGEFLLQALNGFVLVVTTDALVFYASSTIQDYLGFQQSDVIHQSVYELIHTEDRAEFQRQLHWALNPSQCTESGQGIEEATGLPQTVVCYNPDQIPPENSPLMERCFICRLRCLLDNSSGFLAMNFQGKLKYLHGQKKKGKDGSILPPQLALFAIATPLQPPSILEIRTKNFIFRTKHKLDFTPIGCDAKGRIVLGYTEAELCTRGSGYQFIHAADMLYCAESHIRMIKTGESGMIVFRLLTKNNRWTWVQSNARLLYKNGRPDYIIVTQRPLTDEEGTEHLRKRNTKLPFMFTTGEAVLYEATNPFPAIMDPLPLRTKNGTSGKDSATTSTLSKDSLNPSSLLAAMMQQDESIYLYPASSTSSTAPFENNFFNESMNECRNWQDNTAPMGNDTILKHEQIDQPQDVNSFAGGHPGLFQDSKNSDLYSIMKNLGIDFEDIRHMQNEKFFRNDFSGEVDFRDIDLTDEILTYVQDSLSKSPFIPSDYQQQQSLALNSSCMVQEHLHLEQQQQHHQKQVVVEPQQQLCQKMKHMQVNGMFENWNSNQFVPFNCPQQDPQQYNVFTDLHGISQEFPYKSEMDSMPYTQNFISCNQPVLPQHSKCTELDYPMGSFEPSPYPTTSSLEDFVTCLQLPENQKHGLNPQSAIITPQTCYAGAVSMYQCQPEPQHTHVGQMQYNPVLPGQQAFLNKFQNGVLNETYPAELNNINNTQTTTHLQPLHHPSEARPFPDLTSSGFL
Summary of the method: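 Luminescence read-out: ONE-Glo reagent, 30 min at room temperature, in HG2L7.5c1 HepG2 reporter cells treated 24 h at 37C. Viability was measured beforehand by CellTiter-Fluor fluorescence after 30 min at 37C.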

[3] = qHTS assay to identify small molecule that activate the aryl hydrocarbon receptor (AhR) signaling pathway - cell viability counter screen (AID 743086); further: nearly all actives have a fitted effect of over 45% in size; further: potency means the concentration at half of the fitted maximal effect
Summary of the method: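 Cytotoxicity counter screen: CellTiter-Fluor signal (30 min, 37 C) in 4000 HepG2 cells/well carrying the DRE-luciferase reporter, following 24 h compound exposure at 37 C.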

[4] = target: Peroxisome proliferator-activated receptor gamma (Homo sapiens) (UniProt P37231); assay: qHTS assay to identify small molecule agonists of the peroxisome proliferator-activated receptor gamma (PPARg) signaling pathway (AID 743094; active means well fitted activation curve with a large enough effect in the signal ratio in the repeat runs, not every such curve was filed as active; the % refers to the signal ratio)
Peroxisome proliferator-activated receptor gamma (Homo sapiens), sequence (P37231 whole entry, looked up): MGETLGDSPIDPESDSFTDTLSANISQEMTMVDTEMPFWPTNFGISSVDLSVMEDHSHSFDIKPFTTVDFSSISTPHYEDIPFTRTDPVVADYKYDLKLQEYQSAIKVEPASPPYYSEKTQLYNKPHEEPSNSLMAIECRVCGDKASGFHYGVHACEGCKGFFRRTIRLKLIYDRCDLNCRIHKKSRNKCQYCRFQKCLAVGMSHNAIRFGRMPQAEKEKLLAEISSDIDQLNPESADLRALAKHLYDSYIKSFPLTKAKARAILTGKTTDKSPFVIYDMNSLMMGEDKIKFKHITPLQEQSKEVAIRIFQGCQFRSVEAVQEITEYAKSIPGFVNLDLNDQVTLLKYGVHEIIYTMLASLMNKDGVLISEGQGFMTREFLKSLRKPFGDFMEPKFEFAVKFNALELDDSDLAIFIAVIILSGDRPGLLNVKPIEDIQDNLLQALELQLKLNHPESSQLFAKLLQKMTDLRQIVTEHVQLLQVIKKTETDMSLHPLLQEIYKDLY
Summary of the method: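 Cell-based bla reporter, HEK293H background, PPARg-driven UAS. Pre-incubation 5 h, 37C, 5% CO2. Compound 17 h, 37C. Substrate 1 h RT; fluorescence.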

[5] = qHTS assay for small molecule agonists of the antioxidant response element (ARE) signaling pathway (AID 743202; active means well fitted activation curve with a large enough effect in the signal ratio in the repeat runs, not every such curve was filed as active; the % refers to the signal ratio; further: potency means the concentration at half of the fitted maximal effect)
Summary of the method: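 Beta-lactamase reporter activity, read as fluorescence intensity, reflects ARE/Nrf2 pathway induction in HepG2 cells after 16 h compound exposure at 37 C; substrate loading was 2 h at room temperature.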

[6] = qHTS assay to identify small molecule antagonists of the peroxisome proliferator-activated receptor delta (PPARd) signaling pathway - cell viability counter screen (AID 743213); further: nearly all actives have a fitted effect of over 50% in size; further: potency means the concentration at half of the fitted maximal effect
Summary of the method: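 Same-well viability: cells pre-incubated 5 h, dosed with compound plus 300 nM L165041, kept 17 h at 37 C, FRET substrate 2 h RT, then CellTiter-Glo 30 min RT and luminescence.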

[7] = target: Bile acid receptor (Homo sapiens) (UniProt Q96RI1); assay: qHTS assay to identify small molecule antagonists of the farnesoid-X-receptor (FXR) signaling pathway (AID 743217; active means well fitted inhibition curve with a large enough effect in the signal ratio in the repeat runs, not every such curve was filed as active; the % refers to the signal ratio; further: potency means the concentration at half of the fitted maximal effect)
Bile acid receptor (Homo sapiens), sequence (Q96RI1 whole entry, looked up): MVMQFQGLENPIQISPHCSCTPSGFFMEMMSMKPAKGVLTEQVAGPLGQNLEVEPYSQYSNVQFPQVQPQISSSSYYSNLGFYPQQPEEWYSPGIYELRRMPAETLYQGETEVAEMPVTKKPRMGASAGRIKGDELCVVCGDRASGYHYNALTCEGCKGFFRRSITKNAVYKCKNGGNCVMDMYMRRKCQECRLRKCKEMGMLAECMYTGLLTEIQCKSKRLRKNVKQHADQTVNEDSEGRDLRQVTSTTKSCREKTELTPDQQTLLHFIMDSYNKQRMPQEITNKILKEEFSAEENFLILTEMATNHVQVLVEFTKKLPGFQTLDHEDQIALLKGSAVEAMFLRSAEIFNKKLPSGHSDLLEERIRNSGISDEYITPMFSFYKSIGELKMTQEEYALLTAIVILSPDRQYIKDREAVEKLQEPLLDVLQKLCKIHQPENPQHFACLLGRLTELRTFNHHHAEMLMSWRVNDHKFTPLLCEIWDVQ
Summary of the method: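 FRET fluorescence after 2 h room-temperature LiveBLAzer loading gives the readout. Prior step: FXR-bla HEK 293T cells, seeded and incubated 5 h, received test compounds plus 50 uM final CDCA for 16 h at 37 °C.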

[8] = target: Bile acid receptor (Homo sapiens) (UniProt Q96RI1); assay: qHTS assay to identify small molecule agonists of the farnesoid-X-receptor (FXR) signaling pathway (AID 743220; active means well fitted activation curve with a large enough effect in the signal ratio in the repeat runs, not every such curve was filed as active; the % refers to the signal ratio)
Summary of the method: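 FXR-UAS-bla HEK 293T cells carrying a UAS-driven beta-lactamase reporter were plated for 5 h at 37C/5% CO2, then exposed to DMSO-dissolved Tox21 10K compounds for 16 h at 37C. A LiveBLAzer B/G FRET substrate was loaded for 2 h at room temperature before fluorescence reading.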

[9] = target: Vitamin D3 receptor (Homo sapiens) (UniProt P11473); assay: qHTS assay to identify small molecule antagonists of the vitamin D receptor (VDR) signaling pathway (AID 743223; active means well fitted inhibition curve with a large enough effect in the signal ratio in the repeat runs, not every such curve was filed as active; the % refers to the signal ratio)
Vitamin D3 receptor (Homo sapiens), sequence (P11473 whole entry, looked up): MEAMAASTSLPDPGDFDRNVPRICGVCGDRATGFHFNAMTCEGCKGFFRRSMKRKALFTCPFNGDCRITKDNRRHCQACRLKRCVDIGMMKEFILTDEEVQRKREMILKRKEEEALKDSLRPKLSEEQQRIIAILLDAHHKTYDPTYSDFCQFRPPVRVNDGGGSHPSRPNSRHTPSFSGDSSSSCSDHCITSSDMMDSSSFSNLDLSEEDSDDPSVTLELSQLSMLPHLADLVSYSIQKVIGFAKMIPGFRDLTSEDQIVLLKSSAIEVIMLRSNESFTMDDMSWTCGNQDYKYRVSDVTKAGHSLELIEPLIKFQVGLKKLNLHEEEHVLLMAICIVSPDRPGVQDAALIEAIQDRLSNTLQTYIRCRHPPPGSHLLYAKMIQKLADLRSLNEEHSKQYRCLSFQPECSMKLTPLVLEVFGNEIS
Summary of the method: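 Beta-lactamase reporter read-out: FRET substrate fluorescence after 2 h at room temperature, following 16 h exposure of VDR-bla cells to test compound plus 3 nM (final) 1alpha,25-dihydroxyvitamin D3 agonist at 37C.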

[10] = qHTS assay for small molecule agonists of the antioxidant response element (ARE) signaling pathway - cell viability counter screen (AID 743203; calls by dose curve; further: nearly all actives have a fitted effect of over 55% in size; further: potency means the concentration at half of the fitted maximal effect)
Summary of the method: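 Measured in the same wells as the beta-lactamase ARE reporter, this read-out is CellTiter-Glo luminescence from HepG2 ARE-bla cells given compounds for 16 hrs.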

[11] = qHTS assay to identify small molecule antagonists of the peroxisome proliferator-activated receptor gamma (PPARg) signaling pathway - cell viability counter screen (AID 743194); further: nearly all actives have a fitted effect of over 55% in size; further: potency means the concentration at half of the fitted maximal effect
Summary of the method: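 Viability was measured as CellTiter-Glo luminescence in GeneBLAzer PPARg UAS-bla HEK293H cells. These cells had been exposed 17 h at 37 C to compounds together with rosiglitazone at 50 nM final, with the beta-lactamase readout taken in the same wells.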

[12] = qHTS assay to identify small molecule agonists of the peroxisome proliferator-activated receptor delta (PPARd) signaling pathway - cell viability counter screen (AID 743211); further: nearly all actives have a fitted effect of over 55% in size; further: potency means the concentration at half of the fitted maximal effect
Summary of the method: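 Read-out: CellTiter-Glo luminescence, 30 min RT, measured in the same wells as the beta-lactamase reporter. Cells: GeneBLAzer PPAR delta UAS-bla HEK293H, 3000 cells/well, compound exposure 17 h at 37C.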

[13] = target: Peroxisome proliferator-activated receptor delta (Homo sapiens) (UniProt Q03181); assay: qHTS assay to identify small molecule agonists of the peroxisome proliferator-activated receptor delta (PPARd) signaling pathway (AID 743212; calls by dose curve; further: potency means the concentration at half of the fitted maximal effect)
Peroxisome proliferator-activated receptor delta (Homo sapiens), sequence (Q03181 whole entry, looked up): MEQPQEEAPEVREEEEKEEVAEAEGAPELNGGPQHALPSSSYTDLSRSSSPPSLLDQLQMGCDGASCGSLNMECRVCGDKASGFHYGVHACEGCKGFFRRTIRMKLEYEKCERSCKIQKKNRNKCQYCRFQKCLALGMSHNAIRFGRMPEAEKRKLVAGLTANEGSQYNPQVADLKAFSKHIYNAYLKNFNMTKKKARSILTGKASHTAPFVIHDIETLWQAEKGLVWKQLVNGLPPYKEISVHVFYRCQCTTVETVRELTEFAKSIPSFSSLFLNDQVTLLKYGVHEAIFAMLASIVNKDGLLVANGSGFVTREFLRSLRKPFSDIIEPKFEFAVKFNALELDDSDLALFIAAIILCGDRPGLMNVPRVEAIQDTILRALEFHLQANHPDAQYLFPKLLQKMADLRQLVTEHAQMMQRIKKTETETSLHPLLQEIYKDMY
Summary of the method: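 Steps: seed PPARd-bla HEK293H cells; incubate 5 h, 37 C, 5% CO2; add compounds in DMSO; incubate, 37 C; add LiveBLAzer B/G FRET substrate; hold 2 h at room temperature; measure fluorescence.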

[14] = target: Peroxisome proliferator-activated receptor delta (Homo sapiens) (UniProt Q03181); assay: qHTS assay to identify small molecule antagonists of the peroxisome proliferator-activated receptor delta (PPARd) signaling pathway (AID 743215; active means well fitted inhibition curve with a large enough effect in the signal ratio in the repeat runs, not every such curve was filed as active; the % refers to the signal ratio;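 further: cells stimulated with agonist L165041 at 300 nM final during compound exposure; series mostly up to about 62 µM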)
Summary of the method: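 Fluorescence from cleaved LiveBLAzer B/G FRET substrate (2 h, room temperature) reports PPARd-driven beta-lactamase in HEK293H UAS-bla cells. Cells had been treated 17 h at 37 C with compound plus 300 nM final L165041.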

[15] = qHTS assay to identify small molecule agonists of the farnesoid-X-receptor (FXR) signaling pathway - cell viability counter screen (AID 743218); further: nearly all actives have a fitted effect of over 45% in size; further: potency means the concentration at half of the fitted maximal effect
Summary of the method: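 Readout: CellTiter-Glo luminescence, 30 min RT, multiplexed after the FXR-bla FRET reading. HEK 293T FXR-UAS-bla cells received compound 5 h post-plating and were incubated 16 h at 37 C.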

[16] = qHTS assay to identify small molecule antagonists of the farnesoid-X-receptor (FXR) signaling pathway - cell viability counter screen (AID 743221; active means well fitted cell-killing curve with a large enough effect in the repeat runs, not every such curve was filed as active; further: nearly all actives have a fitted effect of over 50% in size)
Summary of the method: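 HEK 293T FXR-bla cells, 5 h pre-incubation; compound + CDCA 50 uM final, 16 h, 37 C; beta-lactamase FRET read first, then CellTiter-Glo luminescence, 30 min RT.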

[17] = target: Vitamin D3 receptor (Homo sapiens) (UniProt P11473); assay: qHTS assay to identify small molecule agonists of the vitamin D receptor (VDR) signaling pathway (AID 743222; calls by dose curve)
Summary of the method: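 Following 4 h attachment at 37C, VDR-bla cells (2,000 per well) received DMSO-dissolved compounds or controls. After 16 h incubation, LiveBLAzer B/G FRET substrate was added and fluorescence read 2 h later at room temperature.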

[18] = qHTS assay for small molecule activators of the heat shock response signaling pathway (AID 743210; active means well fitted activation curve with a large enough effect in the signal ratio in the repeat runs, with a control signal flat, not every such curve was filed as active; the % refers to the signal ratio;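 further: HeLa cells with beta-lactamase reporter driven by heat shock elements; series mostly up to about 63 µM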)
Summary of the method: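 Fluorescence from a cleaved B/G FRET substrate (2.5 h, room temp) reports HSE-driven beta-lactamase in HeLa cells treated 5 h at 37 C with DMSO-dissolved compounds.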

[19] = qHTS assay for small molecule activators of the heat shock response signaling pathway - cell viability counter screen (AID 743209); further: nearly all actives have a fitted effect of over 50% in size; further: potency means the concentration at half of the fitted maximal effect
Summary of the method: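 Same-well multiplex: after 2.5 h room-temperature incubation with LiveBLAzer B/G substrate and fluorescence reading, CellTiter-Glo reagent was added to HSE-bla HeLa cells that had received compound for 5 h at 37 C; luminescence read after 30 min.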

[20] = target: Peroxisome proliferator-activated receptor gamma (Homo sapiens) (UniProt P37231); assay: qHTS assay to identify small molecule antagonists of the peroxisome proliferator-activated receptor gamma (PPARg) signaling pathway (AID 743191; calls by dose curve; further: nearly all actives have a fitted effect of over 30% in size; further: potency means the concentration at half of the fitted maximal effect)
Summary of the method: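 Beta-lactamase reporter under UAS control in HEK293H PPARg-bla cells; compound treatment 17 h at 37C. Read-out: fluorescence intensity after 1 h room-temperature incubation with LiveBLAzer B/G FRET substrate.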

Structure (SMILES)	Potency [1]	Potency [2]	Potency [3]	Potency [4]	Potency [5]	Potency [6]	Potency [7]	Potency [8]	Potency [9]	Potency [10]	Potency [11]	Potency [12]	Potency [13]	Potency [14]	Potency [15]	Potency [16]	Potency [17]	Potency [18]	Potency [19]	Potency [20]
O=C1C(=O)c2ccccc2C(O)=C1C1CCC(c2ccc(Cl)cc2)CC1 (stereo not drawn)	inactive	4.03 µM (active)	inactive	inactive	6.68 µM (active)	inactive	inactive	inactive	inactive											
CN1C(=O)c2ccccc2C1=O	inactive	inactive	inactive	inactive						inactive										
COc1ccccc1N1CCN(CC(O)COc2cccc3ccccc23)CC1 (stereo not drawn)	inactive	29.8 µM (active)	inactive	inactive		29.8 µM (active)			inactive	inactive	inactive	26.6 µM (active)	inactive	inactive	inactive	inactive	inactive			
COC(=O)CS	inactive	inactive	inactive	inactive	inactive	inactive				inactive	inactive	inactive	inactive	inactive		inactive	inactive	inactive		
C=Cc1ccc(S(=O)(=O)O)cc1	inactive	inactive	inactive	inactive					inactive			inactive		inactive					inactive	
C(=C\c1ccccc1)/c1ccccc1	inactive	76.3 µM (active)	inactive	inactive		inactive	inactive	inactive	inactive	inactive		inactive	inactive	inactive		inactive	inactive	inactive	inactive	inactive
O=C(Cn1ccnc1[N+](=O)[O-])NCCO	inactive	inactive	inactive		inactive	inactive	inactive	inactive	inactive	inactive	inactive			inactive	inactive	inactive	inactive	inactive	inactive	inactive
CC(C)=CC(=O)C=C(C)C	inactive	inactive	inactive	inactive		inactive	inactive	inactive	inactive		inactive	inactive	inactive	inactive	inactive	inactive	inactive	inactive	inactive	
Cc1ccc(Cl)c(Nc2ccccc2C(=O)O)c1Cl	inactive	inactive	inactive		inactive	inactive	inactive	inactive		inactive	inactive	inactive			inactive	inactive		inactive		
OC(CCN1CCCC1)(c1ccccc1)C1CCCCC1 (stereo not drawn)	inactive	inactive		inactive	inactive	inactive			inactive	inactive	inactive					inactive	inactive	inactive	inactive	inactive
CCOc1cccc(-n2cc(C(=O)N3CCN(c4cc(C(=O)O)c5ccccc5c4)CC3)nc2-c2ccc(C)cc2)c1	inactive	inactive	inactive		9.25 µM (active)		inactive							inactive	46.7 µM (active)	inactive			inactive	
Nc1cccc2c1CN(C1CCC(=O)NC1=O)C2=O (stereo not drawn)	inactive	inactive		inactive	inactive	inactive				inactive	inactive	inactive	inactive	inactive		inactive	inactive	inactive	inactive	inactive
N#CCCN(CCO)CCO	inactive	inactive	inactive			inactive	inactive	inactive	inactive	inactive			inactive	inactive		inactive	inactive	inactive		
CCCCCCCCOc1ccc(C(=O)O)cc1	inactive	inactive	inactive			inactive	inactive		inactive			inactive	7.67 µM (active)	inactive	inactive	inactive				
CC(C)Nc1cccnc1N1CCN(C(=O)c2cc3cc(NS(C)(=O)=O)ccc3[nH]2)CC1	inactive	inactive	inactive			inactive	inactive		inactive	inactive		inactive				inactive	inactive	inactive	inactive	inactive
O=[N+]([O-])c1cc(C2CCCCC2)c(O)c([N+](=O)[O-])c1	17.2 µM (active)	inactive	30.5 µM (active)					inactive		24.3 µM (active)					inactive	inactive			inactive	
CC(CO)CO	inactive	inactive	inactive		inactive	inactive				inactive		inactive	inactive	inactive	inactive		inactive	inactive	inactive	
Cc1cccc(O)c1N	inactive	27.6 µM (active)	inactive			inactive	inactive	inactive		inactive	inactive	inactive				inactive		inactive	inactive	
CO/N=C(/C(=O)N[C@@H]1C(=O)N2C(C(=O)O)=C(COC(N)=O)CS[C@H]12)c1ccco1	inactive	inactive	inactive			inactive			inactive	inactive	inactive	inactive	inactive	inactive	inactive	inactive	inactive			
Nc1ccc(N=Nc2ccccc2)c(N)c1	30 µM (active)	30 µM (active)	26.7 µM (active)				inactive	inactive		inactive			inactive		inactive	inactive			inactive	42.7 µM (active)
CN1CCCC(n2nc(Cc3ccc(Cl)cc3)c3ccccc3c2=O)CC1 (stereo not drawn)	inactive	inactive	inactive							29.8 µM (active)		inactive		inactive	21.1 µM (active)			inactive	inactive	
Oc1cccc(Nc2ccccc2)c1	inactive	inactive	inactive			inactive	inactive	inactive		inactive			inactive	inactive		inactive		inactive	inactive	
C=C(C)[C@@H]1CCC2=CCC[C@@H](C)[C@]2(C)C1	inactive	inactive	inactive			inactive				inactive						inactive	inactive			inactive
CCCCCCCCCCCCCCN(CCO)CCO	43.3 µM (active)	inactive	inactive			49 µM (active)	49 µM (active)			61.1 µM (active)	43.6 µM (active)	43.6 µM (active)			43.6 µM (active)		inactive		24.5 µM (active)	
CC(C)(O)c1ccc(CNC(=O)c2cccnc2Oc2ccc3nonc3c2)cc1	inactive	inactive	inactive			inactive			inactive	inactive		inactive	inactive	inactive	inactive	inactive		inactive	inactive	
